From PubChem BioAssay AID777 (Sanford-Burnham Center for Chemical Genomics, 2007)
Among all 96,000 compounds or so, about 19,000 (20%) were called active.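 How the source made its calls: active means blocking of liver enzyme CYP2C9 beyond about 50% at 5 µM (limit read from the data); inactive means the rest.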 Not all results are given here.

Biological target: Cytochrome P450 2C9 (Homo sapiens) (UniProt P11712)
Assay: blockers of cytochrome P450 2C9 activity – biochemical, luminescence, ADME assay, primary screen (AID 777)
Conditions: CYP2C9 Supersomes, luciferin-H conversion, at 5 µM, hits give high values

Sequence of Cytochrome P450 2C9 (Homo sapiens) (P11712 whole entry, looked up): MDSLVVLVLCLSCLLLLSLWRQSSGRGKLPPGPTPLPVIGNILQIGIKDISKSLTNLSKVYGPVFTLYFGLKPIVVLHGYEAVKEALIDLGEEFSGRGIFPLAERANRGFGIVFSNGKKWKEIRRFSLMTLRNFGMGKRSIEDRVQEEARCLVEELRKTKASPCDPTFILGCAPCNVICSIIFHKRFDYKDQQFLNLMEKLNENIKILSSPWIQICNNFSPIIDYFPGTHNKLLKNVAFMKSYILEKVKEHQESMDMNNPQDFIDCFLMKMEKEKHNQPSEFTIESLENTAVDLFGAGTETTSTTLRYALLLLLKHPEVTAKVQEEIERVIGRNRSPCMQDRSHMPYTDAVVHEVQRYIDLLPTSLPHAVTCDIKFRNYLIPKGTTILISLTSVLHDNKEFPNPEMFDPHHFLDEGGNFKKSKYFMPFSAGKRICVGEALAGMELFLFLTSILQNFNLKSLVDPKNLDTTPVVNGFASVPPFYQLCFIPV

inhibition, inactive:
O=C(Nc1ccc2c(c1)OCO2)C1CC(c2c(F)cccc2Cl)=NO1 (stereo not given) -159%
O=S(=O)(NCC1OCCc2ccccc21)c1ccccc1 (stereo not given) 3%
Cn1c(=O)c2c(nc(N3CCCCCC3)n2CC(=O)c2ccc(Br)cc2)n(C)c1=O 15.6%
N#CC1=C(N)Oc2n[nH]c(CSc3ccccc3)c2C12C(=O)Nc1ccccc12 (stereo not given) 24.3%
Cc1ccc2oc(=O)c3cnn(CC(=O)N4CCCCCC4)c3c2c1 4.4%
CCC1(CC)Cc2ccccc2-c2nc3ccccc3c(=O)n21 19.3%
CCCCNC(=O)CSc1nnc(-c2ccco2)n1C 44.2%
Cc1cc(C)cc(N(CC(=O)Nc2c(C)n(C)n(-c3ccccc3)c2=O)S(C)(=O)=O)c1 16.3%
O=C(OCc1cn(-c2ccc(Cl)c(Cl)c2)nn1)c1ccccc1Cl -32.3%
COc1ccc(OC)c2c1sc(=NC(=O)CN1C(=O)CCC1=O)n2C 2.3%
Cc1ccc(N)cc1-n1c(C)ccc1C -1.6%
CC(=O)Nc1ccc(N2CCOCC2)c(C(=O)Nc2cccc(C)c2)c1 49.6%
COc1ccccc1NC(=O)COc1ccc(C(=O)OCC(=O)N(C(C)C)C(C)C)cc1OC 37.6%
O=C(CSc1nnc(-c2ccoc2)o1)N1CCOCC1 -12.9%
Nc1ncc(-c2cc3ccccc3oc2=O)s1 24%
CC(C)(O)C(=O)NN(C(=O)c1ccccc1)c1cccc(Br)c1 -6.8%
O=C(Nc1ccccc1N1CCCCC1)c1ccc2nccnc2c1 28.1%
CCn1c(SCC(=O)Nc2cccc(F)c2)nnc1-c1cc2cc(Br)ccc2o1 36%
CC1(C)Oc2ccc(C(=O)N3CCOCC3)cc2N(CC(=O)Nc2ccccc2)C1=O 45.6%
CCC(=O)Nc1ccc(C(=O)CSc2nnc(CNc3ccc(Cl)cc3)o2)cc1OC -44.6%
Clc1ccc(CSc2nnc(/C=C/c3ccccc3)o2)c(Cl)c1 49.9%
CCOC1CCCCC1NS(=O)(=O)c1ccc(Cl)cc1 (stereo not given) 5.6%
CC1(C)Cc2cccc(OCC(=O)Nc3nccs3)c2O1 31%
O=[N+]([O-])c1ccc(C=Nc2ccc(Cl)cc2Cl)s1 7.9%
CC(=O)Nc1ccc(N2C(=O)CCC2=O)cc1C 16.4%
Cc1ccc(-c2c3c(=O)n(C)c(=O)n(C)c3cn2-n2cnnc2)cc1 -7.5%
O=C(CSc1ncccn1)NCCc1ccccc1 17%
CCCS(=O)(=O)C(=C1Nc2ccccc2N1)S(=O)(=O)CCC 8.7%
Cc1ccc(NC(=O)c2nc[nH]c2C(=O)N2CCCCC2)c(C(=O)c2ccccc2)c1 40.9%
COCCNC(=O)CN(C(=O)CCC(=O)Nc1cc(C)on1)c1ccc(C)cc1C -2.4%
Cn1c(=O)[nH]c(=O)c2c1nc(N(CCO)Cc1ccccc1)n2Cc1ccccc1Cl 25.8%
Cc1cc(O)ccc1-c1cnc2ccccc2n1 -7.4%
Cn1c(C(=O)NCCN2CCc3ccccc3C2)cc2c(=O)[nH]c3ccccc3c21 20%
c1ccc(-n2nnnc2N2CCOCC2)cc1 -5.9%
O=C(c1ccco1)N1CCN(CC(=O)N(C2CCCCC2)C2CCS(=O)(=O)C2)CC1 (stereo not given) -18.6%
COc1ccc(C2C(C(C)=O)=C(O)C(=O)N2c2nccs2)cc1 (stereo not given) 5%
COC(=O)CCNc1ccc2c(c1)OCCO2 -2.2%
Cc1c(CCO)c(=O)n(-c2ccccc2)n1S(=O)(=O)c1ccc(F)cc1 37.6%
Cc1ccc(Cc2nc(-c3cccc(C)c3)no2)cc1 -9.2%
COc1cccc(N(CC(=O)NCCSc2ccccn2)S(C)(=O)=O)c1 38.4%
COc1cc(C(=O)Nc2oc(-c3ccccc3)c(-c3ccccc3)c2C#N)cc(OC)c1OC 43.6%
Cc1c(C#N)c2ncn(CC#N)c(=O)c2n1-c1ccccc1 -15.9%
Cc1ccc(C(=O)CSc2nnc(Cn3nnc4ccccc43)n2C)cc1 20.6%
CS(=O)(=O)N1CCN(c2cccc(Cl)n2)CC1 19.9%
C/C(=N/NC(=O)c1ccc(NC(=O)c2ccc(F)cc2)cc1)c1ccccc1 3.1%
c1cncc(-c2nnc3n2C2(CCCCC2)Cc2ccccc2-3)c1 11.2%
Clc1ccc(Cn2ncc3c(NCc4cccnc4)ncnc32)cc1 49.7%
O=C(CNS(=O)(=O)c1cccc(C(F)(F)F)c1)Nc1ccccc1F -19.7%
CN(C)c1ccc(NC(=O)c2ccncc2)c2ccccc12 43.9%
Cc1ccc2nc(NC3=NCN(CCc4ccccc4)CN3)nc(C)c2c1 -5.5%
CSc1ccc(NC(=O)N2CC(C)OC(C)C2)cc1 (stereo not given) 2.1%
O=C(CN1C2CCC1CC(NC(=O)C1CC1)C2)NCc1ccccc1 (stereo not given) -10.9%

inhibition, active:
Cc1nc(NC(=O)CN(C)S(=O)(=O)c2ccc(Cl)cc2)sc1C 61.3%
O=C(O)c1ccccc1NC(=S)NC(NC(=O)c1ccccc1[N+](=O)[O-])C(Cl)(Cl)Cl (stereo not given) 72.3%
CC(C)OC(=O)c1cc(NC(=O)C2C3CCC(O3)C2C(=O)O)cc(C(=O)OC(C)C)c1 (stereo not given) 79.4%
O=C(Cn1nnc(-c2ccccc2)n1)NCc1ccc2c(c1)OCO2 50.4%
CSCc1cc(N2CCOCC2)nc(SCc2ccc(Cl)cc2Cl)n1 57.5%
CCOC(=O)CSC1=C(C#N)C(c2sccc2C)CC(=O)N1 (stereo not given) 54.8%
O=C(N/N=C\c1cccc(Br)c1)c1ccccc1-n1cccc1 66.3%
CCN(Cc1ccncc1)C(=O)c1cccc(S(=O)(=O)N2CCOCC2)c1 94.8%
COC(=O)COc1ccc(S(=O)(=O)Nc2ccc(NC(C)=O)cc2)cc1 61.2%
CCOc1cccc(SCc2noc(C(=O)NC(C)C)c2C(=O)O)c1 73.7%
Fc1ccc(CSc2nnc(-c3cc4c(s3)-c3ccccc3CC4)o2)cc1 52.4%
COc1ccc(-c2nnc(SC(=O)N3c4ccccc4Sc4ccccc43)o2)cc1 83.1%
Cc1nnc(SCc2cc(=O)[nH]c(N3CCN(Cc4ccccc4)CC3)n2)s1 56.4%
